This is part of a sample that, as a whole, favours compounds with a hit. Of some 83,000 tested, about 20% had one in any assay.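 Negative percent growth values reflect cell death: -40 means 40% of the cells present at the start died, and -100 means all died.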 Calls of active or inactive are those of the source. How the source made its calls: active means growth percent below 10; inactive means the rest.
How the values were obtained:
Experiment in all cases: NCI-60 one-dose screen, 48 h (100 = growth as untreated, 0 = no growth, -100 = all killed)
Conditions in all cases: 10 µM unless noted
SK-MEL-2 melanoma = tested on: SK-MEL-2 melanoma
EKVX NSCLC = tested on: EKVX NSCLC
SN12C renal = tested on: SN12C renal
UO-31 renal = tested on: UO-31 renal
TK-10 renal = tested on: TK-10 renal
ACHN renal = tested on: ACHN renal
CAKI-1 renal = tested on: CAKI-1 renal
A498 renal = tested on: A498 renal
CCRF-CEM leukemia = tested on: CCRF-CEM leukemia
MOLT-4 leukemia = tested on: MOLT-4 leukemia

Measured: growth

O=C(CBr)CN1C(=O)c2ccccc2C1=O
inactive: SK-MEL-2 melanoma 108% | EKVX NSCLC 107% | SN12C renal 109% | UO-31 renal 88.8% | TK-10 renal 100% | ACHN renal 104% | CAKI-1 renal 98.6% | A498 renal 88.2% | CCRF-CEM leukemia 111% | MOLT-4 leukemia 104%

C=CCn1c(SCC(=O)Nc2ccc(C(=O)/C=C/c3cc(OC)c(OC)c(OC)c3)cc2)nnc1-c1cc(-c2ccc(OC)cc2)nc2ccccc12
inactive: SK-MEL-2 melanoma 102% | EKVX NSCLC 100% | SN12C renal 90.3% | UO-31 renal 76.3% | TK-10 renal 121% | ACHN renal 89.2% | CAKI-1 renal 81.5% | A498 renal 89% | CCRF-CEM leukemia 66.6% | MOLT-4 leukemia 66.4%

Cc1ccc(Nc2nc(-c3ccc(F)cc3)c(C#N)c(=O)n2C)cc1
inactive: SK-MEL-2 melanoma 70.8% | EKVX NSCLC 54.6% | SN12C renal 62.9% | UO-31 renal 44.8% | TK-10 renal 55.4% | ACHN renal 63% | CAKI-1 renal 59.3% | A498 renal 42.7% | CCRF-CEM leukemia 98.8% | MOLT-4 leukemia 81.5%

O=C(Nc1nc(C(=O)N2CCN(C(c3ccccc3)c3ccccc3)CC2)cs1)c1ccc(NC2CCCCC2)c([N+](=O)[O-])c1
inactive: SK-MEL-2 melanoma 104% | EKVX NSCLC 77.9% | SN12C renal 85.6% | UO-31 renal 66.1% | TK-10 renal 100% | ACHN renal 86.6% | CAKI-1 renal 78.4% | A498 renal 87.6% | CCRF-CEM leukemia 95% | MOLT-4 leukemia 77.9%

FC(F)(F)c1[nH]ncc1-c1nc2c(N3CCCCC3)cc3[nH]ncc3c2c2c1CCCC2
active: SK-MEL-2 melanoma -34% | SN12C renal 2.49% | UO-31 renal -19.6% | TK-10 renal 1.88% | ACHN renal 4.67% | CAKI-1 renal 5.43% | A498 renal -71.6% | CCRF-CEM leukemia 4.61% | MOLT-4 leukemia -0.165%
inactive: EKVX NSCLC 13.2%

COc1cc(-c2cc(-c3ccc(Nc4ncnc5cc(Cl)ccc45)cc3)nc(N3CCN(C)CC3)n2)cc(OC)c1OC
inactive: SK-MEL-2 melanoma 93.4% | EKVX NSCLC 102% | SN12C renal 88.6% | UO-31 renal 23.4% | TK-10 renal 136% | ACHN renal 75.4% | CAKI-1 renal 91% | A498 renal 102% | CCRF-CEM leukemia 52.5% | MOLT-4 leukemia 58.1%

COc1ccc2nc3ccccc3c(NCc3ccc(F)cc3)c2c1
inactive: SK-MEL-2 melanoma 35% | EKVX NSCLC 22.4% | SN12C renal 17% | TK-10 renal 37.8% | CCRF-CEM leukemia 18.4%
active: UO-31 renal -8.18% | ACHN renal 5.65% | CAKI-1 renal 7.16% | A498 renal -8.16% | MOLT-4 leukemia 0.544%

COc1ccc2nc(SCC(=O)Nc3ccccc3C)[nH]c2c1
inactive: SK-MEL-2 melanoma 101% | EKVX NSCLC 88.4% | SN12C renal 95.2% | UO-31 renal 74.3% | TK-10 renal 105% | ACHN renal 94.4% | CAKI-1 renal 88% | CCRF-CEM leukemia 87.5% | MOLT-4 leukemia 88.8%
active: A498 renal -41.9%

CN(CCC#N)c1ccc(/C=C2\NC(=O)NC2=O)cc1
inactive: SK-MEL-2 melanoma 100% | EKVX NSCLC 79.3% | SN12C renal 98.6% | UO-31 renal 84.4% | TK-10 renal 93.5% | ACHN renal 97.9% | CAKI-1 renal 82.8% | A498 renal 89.3% | CCRF-CEM leukemia 107% | MOLT-4 leukemia 92%

Cc1[nH]c(C(=O)Nc2ccc(C(N)=O)cc2NC(C)C)c(Cl)c1Cl
inactive: SK-MEL-2 melanoma 101% | EKVX NSCLC 87% | SN12C renal 105% | UO-31 renal 66% | TK-10 renal 120% | ACHN renal 96.5% | CAKI-1 renal 94.1% | A498 renal 69.7% | CCRF-CEM leukemia 94.2% | MOLT-4 leukemia 86%

Cc1cc2nc(-c3c(-c4ccc(F)cc4)nc4sccn34)[nH]c2cc1C
inactive: SK-MEL-2 melanoma 100% | EKVX NSCLC 103% | SN12C renal 98.6% | UO-31 renal 78.6% | TK-10 renal 86% | ACHN renal 93.6% | CAKI-1 renal 89.9% | A498 renal 89.2% | CCRF-CEM leukemia 90.1% | MOLT-4 leukemia 83.4%

O=C1Nc2ccc(F)cc2/C1=C\c1nc(-c2ccccc2F)n2ccccc12
active: ACHN renal 8.93%
inactive: SK-MEL-2 melanoma 38.3% | EKVX NSCLC 102% | SN12C renal 87.1% | UO-31 renal 77.6% | TK-10 renal 97.5% | CAKI-1 renal 68.4% | A498 renal 111% | CCRF-CEM leukemia 70.8% | MOLT-4 leukemia 81.2%

O=C(/C=C/C12c3ccccc3C(c3ccccc31)C1C(=O)NC(=O)C12)c1ccccn1 (stereo not given)
inactive: EKVX NSCLC 19.6% | SN12C renal 17.2% | CAKI-1 renal 16.9%
active: SK-MEL-2 melanoma 7.36% | UO-31 renal 6.89% | TK-10 renal 7.71% | ACHN renal 1.3% | A498 renal -3.11% | CCRF-CEM leukemia -16.1% | MOLT-4 leukemia -2.05%

Source: PubChem BioAssay (NCI)
